# Assay results: the supplement of paper PMC8728848
# Only a selection was taken, and the strongest signals are over-represented in it overall.
# How the values were obtained:
# Experiment in all cases: glycan array binding signal (z-score within array); higher = stronger binding
# Settings in all cases: glycan notation: IUPAC condensed, linker removed
# [1] = biological target: Fuc(a1-2)Gal(b1-3)[Fuc(a1-4)]GlcNAc
# Outline: (§1)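 The Consortium for Functional Glycomics database supplied 3228 glycan arrays, of which those lacking an available protein sequence were dropped. The binding signal, a within-array Z-score, was averaged across arrays of the same protein sequence and across linkers. Negative scores can be read as non-binding.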
# [2] = biological target: Fuc(a1-2)Gal(b1-4)GlcNAc(b1-2)[Fuc(a1-2)Gal(b1-4)GlcNAc(b1-4)]Man(a1-3)[Fuc(a1-2)Gal(b1-4)GlcNAc(b1-2)Man(a1-6)]Man(b1-4)GlcNAc(b1-4)GlcNAc
# Outline: as §1
# [3] = biological target: Fuc(a1-2)Gal(b1-4)GlcNAc(b1-3)GalNAc
# Outline: as §1
# [4] = biological target: Fuc(a1-2)Gal(b1-4)GlcNAc(b1-3)[Fuc(a1-3)[Gal(b1-4)]GlcNAc(b1-6)]Gal(b1-4)Glc
# Outline: as §1
# [5] = biological target: Fuc(a1-2)Gal(b1-4)[Fuc(a1-3)]GlcNAc(b1-2)[Fuc(a1-2)Gal(b1-4)[Fuc(a1-3)]GlcNAc(b1-4)]Man(a1-3)[Fuc(a1-2)Gal(b1-4)[Fuc(a1-3)]GlcNAc(b1-2)Man(a1-6)]Man(b1-4)GlcNAc(b1-4)GlcNAc
# Outline: as §1
# [6] = biological target: Fuc(a1-2)Gal6S(b1-4)Glc
# Outline: as §1
# [7] = biological target: Fuc(a1-2)[Gal(a1-3)]Gal(b1-4)GlcNAc(b1-2)Man(a1-3)[Fuc(a1-2)[Gal(a1-3)]Gal(b1-4)GlcNAc(b1-2)Man(a1-6)]Man(b1-4)GlcNAc(b1-4)GlcNAc
# Outline: as §1
# [8] = biological target: Fuc(a1-2)[Gal(a1-3)]Gal(b1-4)GlcNAc(b1-6)GalNAc
# Outline: as §1
# [9] = biological target: Fuc(a1-3)[Gal(b1-4)]GlcNAc(b1-2)Man(a1-3)[Fuc(a1-3)[Gal(b1-4)]GlcNAc(b1-2)Man(a1-6)]Man(b1-4)GlcNAc(b1-4)[Fuc(a1-6)]GlcNAc
# Outline: as §1
# [10] = biological target: Fuc(a1-3)[Gal3S(b1-4)]Glc
# Outline: as §1
# [11] = biological target: Gal(a1-3)Gal(b1-3)GlcNAc(b1-2)Man(a1-3)[Gal(a1-3)Gal(b1-3)GlcNAc(b1-2)Man(a1-6)]Man(b1-4)GlcNAc(b1-4)GlcNAc
# Outline: as §1
# [12] = biological target: Gal(a1-3)Gal(b1-3)GlcNAc(b1-6)GalNAc
# Outline: as §1
# [13] = biological target: Gal(a1-3)Gal(b1-4)GlcNAc
# Outline: as §1
# [14] = biological target: Gal(b1-3)GlcNAc(b1-2)Man(a1-3)[Gal(b1-3)GlcNAc(b1-2)Man(a1-6)]Man(b1-4)GlcNAc(b1-4)GlcNAc
# Outline: as §1
# [15] = biological target: Gal(b1-3)GlcNAc(b1-3)Gal(b1-4)GlcNAc(b1-3)Gal(b1-4)GlcNAc(b1-2)[Gal(b1-3)GlcNAc(b1-3)Gal(b1-4)GlcNAc(b1-3)Gal(b1-4)GlcNAc(b1-6)]Man(a1-6)[Gal(b1-3)GlcNAc(b1-3)Gal(b1-4)GlcNAc(b1-3)Gal(b1-4)GlcNAc(b1-2)Man(a1-3)]Man(b1-4)GlcNAc(b1-4)[Fuc(a1-6)]GlcNAc
# Outline: as §1
# [16] = biological target: Gal(b1-3)[Fuc(a1-4)]GlcNAc(b1-6)GalNAc
# Outline: as §1
# [17] = biological target: Gal(b1-4)GlcNAc(b1-2)Man(a1-3)Man(b1-4)GlcNAc(b1-4)GlcNAc
# Outline: as §1
# [18] = biological target: Gal(b1-4)GlcNAc(b1-2)Man(a1-6)[Man(a1-3)]Man(b1-4)GlcNAc(b1-4)GlcNAc
# Outline: as §1
# [19] = biological target: Gal(b1-4)GlcNAc(b1-2)[Gal(b1-4)GlcNAc(b1-4)]Man(a1-3)[GlcNAc(b1-4)][Gal(b1-4)GlcNAc(b1-2)Man(a1-6)]Man(b1-4)GlcNAc(b1-4)GlcNAc
# Outline: as §1
# [20] = biological target: Gal(b1-4)GlcNAc(b1-2)[Gal(b1-4)GlcNAc(b1-6)]Man(a1-6)[Gal(b1-4)GlcNAc(b1-2)Man(a1-3)]Man(b1-4)GlcNAc(b1-4)GlcNAc
# Outline: as §1
# [21] = biological target: Gal(b1-4)GlcNAc(b1-3)Gal(b1-4)GlcNAc(b1-3)Gal(b1-4)GlcNAc
# Outline: as §1
# [22] = biological target: Gal(b1-4)GlcNAc(b1-3)Gal(b1-4)GlcNAc(b1-3)Gal(b1-4)GlcNAc(b1-3)Gal(b1-4)GlcNAc(b1-2)Man(a1-3)[Gal(b1-4)GlcNAc(b1-3)Gal(b1-4)GlcNAc(b1-3)Gal(b1-4)GlcNAc(b1-3)Gal(b1-4)GlcNAc(b1-2)Man(a1-6)]Man(b1-4)GlcNAc(b1-4)[Fuc(a1-6)]GlcNAc
# Outline: as §1
# [23] = biological target: Gal(b1-4)GlcNAc(b1-3)Gal(b1-4)GlcNAc(b1-3)Gal(b1-4)GlcNAc(b1-3)Gal(b1-4)GlcNAc(b1-3)Gal(b1-4)GlcNAc(b1-2)Man(a1-3)[Gal(b1-4)GlcNAc(b1-3)Gal(b1-4)GlcNAc(b1-3)Gal(b1-4)GlcNAc(b1-3)Gal(b1-4)GlcNAc(b1-3)Gal(b1-4)GlcNAc(b1-2)Man(a1-6)]Man(b1-4)GlcNAc(b1-4)GlcNAc
# Outline: as §1
binder,measurement,setting,value
his-Lectin-24A (Drosophila melanogaster) (protein) MFRLSVLVLNLLLVSHEFSAGTAKIEIQPLPALCNGYCFPTLKPVMEYVAIHQDKWNTCTEILANEARKDQIQLNIQLDALKADVSNIKASQLSKDEKLDRMEREQFAMHESLETINRYLTVKLDRTKLQLEAIKNTMDYMKAQMDGYFSAINGVQCLQPGFEKIGDRYFYIEEDVELNWLDAQAKCRRMGGHLASIKTKQEFDAIVEKLDDSKSYFLGVNENTKTGDFVSAASGKSCLYHEWGPGEPHHNNDQERCVSILRKLMHVGNCTYEKRFICQYGI,glycan array binding signal (z-score),[1],-0.536
same,glycan array binding signal (z-score),[2],2.61
same,glycan array binding signal (z-score),[3],-0.522
same,glycan array binding signal (z-score),[4],2.69
same,glycan array binding signal (z-score),[5],-0.328
same,glycan array binding signal (z-score),[6],-0.34
same,glycan array binding signal (z-score),[7],2.02
same,glycan array binding signal (z-score),[8],0.328
same,glycan array binding signal (z-score),[9],0.275
same,glycan array binding signal (z-score),[10],-1.19
same,glycan array binding signal (z-score),[11],2.35
same,glycan array binding signal (z-score),[12],-0.445
same,glycan array binding signal (z-score),[13],0.285
same,glycan array binding signal (z-score),[14],1.74
same,glycan array binding signal (z-score),[15],1.49
same,glycan array binding signal (z-score),[16],2.34
same,glycan array binding signal (z-score),[17],0.019
same,glycan array binding signal (z-score),[18],2.68
same,glycan array binding signal (z-score),[19],-1.25
same,glycan array binding signal (z-score),[20],-0.553
same,glycan array binding signal (z-score),[21],-0.79
same,glycan array binding signal (z-score),[22],3.44
same,glycan array binding signal (z-score),[23],4.07
